Screens as filed in PubChem.
Shown are actives, neighbours in structure and some others; about 27% of the full set was active somewhere.
sEH act: soluble epoxide hydrolase activators, primary screen, biochemical, human sEH; Bifunctional epoxide hydrolase 2 (Homo sapiens), P34913; purified human sEH enzymatic activity, activator screen; activation, % at 2 µM; 0.04% of 91,000 active; AID 717, 2007; in the data active = activation above about 37%
Target sequence (P34913 whole entry, looked up): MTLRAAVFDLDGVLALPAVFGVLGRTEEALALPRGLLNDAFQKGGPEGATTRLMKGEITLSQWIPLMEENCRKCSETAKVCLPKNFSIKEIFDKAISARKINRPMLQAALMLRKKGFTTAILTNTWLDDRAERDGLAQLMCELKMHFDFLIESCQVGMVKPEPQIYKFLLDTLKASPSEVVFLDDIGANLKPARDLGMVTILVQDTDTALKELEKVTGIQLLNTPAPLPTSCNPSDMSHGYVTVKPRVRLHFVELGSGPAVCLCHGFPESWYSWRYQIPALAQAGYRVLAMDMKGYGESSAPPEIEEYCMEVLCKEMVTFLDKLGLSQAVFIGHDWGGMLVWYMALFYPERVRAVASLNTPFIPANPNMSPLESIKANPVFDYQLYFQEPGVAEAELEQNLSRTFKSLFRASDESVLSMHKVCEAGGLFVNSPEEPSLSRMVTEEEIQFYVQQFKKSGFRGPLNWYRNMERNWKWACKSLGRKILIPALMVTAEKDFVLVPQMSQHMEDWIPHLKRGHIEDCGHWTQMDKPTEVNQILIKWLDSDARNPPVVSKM
CYP2C9 act: human CYP2C9 activators, primary screen, biochemical, luminescence; AID 1024, 2008; recombinant CYP2C9, luciferin-H conversion; hits give high values; factor 1 = untreated enzyme, 0 = blocked; activation factor at 5 µM; 1.4% of 96,000 active;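 active = activation factor of 2 or more for CYP2C9 at a 5 µM dose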
sEH inh: soluble epoxide hydrolase inhibitors, primary screen, biochemical, human sEH. recombinant human sEH enzymatic activity assay. inhibition, % at 2 µM. 0.34% of 91,000 active. AID 707, 2007; in the data active = inhibition above about 80%
CYP2C9 inh: blockers of cytochrome P450 2C9 activity – biochemical, luminescence, ADME assay, primary screen. inhibition, % at 5 µM. AID 777, 2007. 20% of 96,000 active. CYP2C9 Supersomes, luciferin-H conversion;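 active = blocking of liver enzyme CYP2C9 beyond about 50% at 5 µM, limit read from the data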
CYP2C19 inhib: blockers of cytochrome P450 2C19 activity – biochemical, luminescence, ADME assay, primary screen; AID 778, 2007; inhibition, % at 5 µM; P33261; CYP2C19 Supersomes, luciferin-H EGE luminescence, 30 min; 21% of 96,000 active;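 active = CYP2C19 inhibition above a set limit at 5 µM in the primary screen, cut at about 50% in these data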
CYP2C19 act: human CYP2C19 activators, primary screen, biochemical, luminescence. 96,000 tested, under 10 active. activation factor at 5 µM. recombinant CYP2C19, luciferin-H EGE luminescence; hits give high values; 0 = fully inhibited enzyme, 1 = untreated enzyme. AID 1025, 2008;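 active = activation factor of at least 2 at 5 µM in the primary screen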
A number is an active result.

How did O=C(CCS(=O)(=O)c1ccccc1)Nc1nc2c(s1)COc1ccccc1-2 do in these assays?
sEH act: inactive; CYP2C9 act: inactive; sEH inh: inactive; CYP2C9 inh: inactive; CYP2C19 inhib: 65.3; CYP2C19 act: inactive

Results for Nn1cc(-c2ccccc2)nc1SCC(=O)N1CCN(S(=O)(=O)c2ccc3ccccc3c2)CC1 ?
sEH act: inactive; CYP2C9 act: inactive; sEH inh: inactive; CYP2C9 inh: inactive; CYP2C19 inhib: inactive; CYP2C19 act: inactive

How did O=C(COC(=O)c1cccnc1)c1ccc(Cl)cc1 do in these assays?
sEH act: inactive; CYP2C9 act: inactive; sEH inh: inactive; CYP2C9 inh: inactive; CYP2C19 inhib: 60; CYP2C19 act: inactive

What do the screens show for `CCOCCCNC(=O)CCSc1ccc(C)cc1`?
sEH act: inactive; sEH inh: inactive

What do the screens show for `CC(C)N(Cc1ccccc1)C(=O)c1cnc2n(c1=O)CCS2`?
sEH act: inactive; CYP2C9 act: inactive; sEH inh: inactive; CYP2C9 inh: inactive; CYP2C19 inhib: inactive; CYP2C19 act: inactive

How did COc1ccccc1Nc1nc(-c2sc(NC(=O)C(C)(C)C)nc2C)cs1 do in these assays?
sEH act: inactive; CYP2C9 act: inactive; sEH inh: inactive; CYP2C9 inh: inactive; CYP2C19 inhib: inactive; CYP2C19 act: inactive

How did Fc1ccc(Cn2nnnc2C(c2ccc(Cl)cc2)N2CCSCC2)cc1 (stereo unspecified) do in these assays?
sEH act: inactive; CYP2C9 act: inactive; sEH inh: inactive; CYP2C9 inh: 69; CYP2C19 inhib: 94; CYP2C19 act: inactive

What do the screens show for `Brc1ccccc1-c1nnc(COc2cccc3cccnc23)o1`?
sEH act: inactive; CYP2C9 act: 2.9; sEH inh: inactive; CYP2C9 inh: inactive; CYP2C19 inhib: 91.2; CYP2C19 act: inactive

Results for COc1ccc(CNC(=O)CN(C(=O)CCC(=O)Nc2ccccn2)c2ccccc2OC)cc1 ?
sEH act: inactive; CYP2C9 act: inactive; sEH inh: inactive; CYP2C9 inh: 63.6; CYP2C19 inhib: inactive; CYP2C19 act: inactive

Results for CC1=CC2=C(OC1N(C)C)c1cccc3cccc(c13)C2=O (stereo unspecified) ?
sEH act: inactive; CYP2C9 act: inactive; sEH inh: inactive; CYP2C9 inh: inactive; CYP2C19 inhib: inactive; CYP2C19 act: inactive

How did CCOC(=O)Cn1c2ccccc2c2nc3ccccc3nc21 do in these assays?
sEH act: inactive; CYP2C9 act: inactive; sEH inh: inactive; CYP2C9 inh: inactive; CYP2C19 inhib: 58; CYP2C19 act: inactive

Results for COC(=O)c1cc2n3ccccc3c(C)c(-c3ccccc3)c-2c1C(=O)OC ?
sEH act: inactive; CYP2C9 act: inactive; sEH inh: inactive; CYP2C9 inh: 81; CYP2C19 inhib: 54; CYP2C19 act: inactive

Results for CCOC(=O)C(CC)(CC)/C(C)=N/NC(=O)CC#N ?
sEH act: inactive; CYP2C9 act: inactive; sEH inh: inactive; CYP2C9 inh: inactive; CYP2C19 inhib: 72; CYP2C19 act: inactive

What do the screens show for `Cc1cc(Oc2ccccc2)nc(-c2ccccc2)n1`?
sEH act: inactive; CYP2C9 act: inactive; sEH inh: inactive; CYP2C9 inh: inactive; CYP2C19 inhib: inactive; CYP2C19 act: inactive

Results for O=C(Cn1nc(-c2ccc(Cl)cc2)c2ccccc2c1=O)Nc1cccnc1 ?
sEH act: inactive; CYP2C9 act: inactive; sEH inh: inactive; CYP2C9 inh: 59; CYP2C19 inhib: inactive; CYP2C19 act: inactive

How did Cc1ccc(C)c(NC(=O)CN2C(=O)CNC2=O)c1 do in these assays?
sEH act: inactive; CYP2C9 act: inactive; sEH inh: inactive; CYP2C9 inh: inactive; CYP2C19 inhib: inactive; CYP2C19 act: inactive

Results for CCOC(=O)c1ccccc1NC(=O)c1ccccc1N(C)S(C)(=O)=O ?
sEH act: inactive; CYP2C9 act: inactive; sEH inh: inactive; CYP2C9 inh: inactive; CYP2C19 inhib: 76; CYP2C19 act: inactive

What do the screens show for `Cc1ccc(NC(C)c2cc(Cl)ccc2O)cc1` (stereo unspecified)?
sEH act: inactive; CYP2C9 act: inactive; sEH inh: inactive; CYP2C9 inh: 98; CYP2C19 inhib: 100; CYP2C19 act: inactive

Results for COc1ccc(C2C(C#N)=C(N)Oc3cc(C)n(CCN4CCOCC4)c(=O)c32)cc1OC (stereo unspecified) ?
CYP2C9 act: inactive; CYP2C9 inh: inactive; CYP2C19 inhib: inactive; CYP2C19 act: inactive

Results for CCCC(c1nnnn1CC1CCCO1)N1CCN(c2nc3ccccc3s2)CC1 (stereo unspecified) ?
sEH act: inactive; sEH inh: inactive
